This is part of a sample that, as a whole, favours compounds with a hit. Of some 83,000 tested, about 20% had one in any assay.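 Single-dose data. Exposure time 48 hours. Values below 10 considered active.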 Active and inactive are the calls of the source.
Tests used:
Experiment in all cases: NCI-60 one-dose screen, 48 h (100 = growth as untreated, 0 = no growth, -100 = all killed)
Conditions in all cases: 10 µM unless noted
SR leukemia = test system: SR leukemia
RPMI-8226 leukemia = test system: RPMI-8226 leukemia
OVCAR-8 ovarian = test system: OVCAR-8 ovarian
OVCAR-5 ovarian = test system: OVCAR-5 ovarian
OVCAR-4 ovarian = test system: OVCAR-4 ovarian
SK-OV-3 ovarian = test system: SK-OV-3 ovarian
IGROV1 ovarian = test system: IGROV1 ovarian
OVCAR-3 ovarian = test system: OVCAR-3 ovarian
HS 578T breast = test system: HS 578T breast
NCI/ADR-RES ovarian = test system: NCI/ADR-RES ovarian
T-47D breast = test system: T-47D breast
BT-549 breast = test system: BT-549 breast
MDA-MB-435 melanoma = test system: MDA-MB-435 melanoma
SW-620 colon = test system: SW-620 colon
MCF7 breast = test system: MCF7 breast
HCT-116 colon = test system: HCT-116 colon
HCC-2998 colon = test system: HCC-2998 colon
KM12 colon = test system: KM12 colon

Measured: growth

CCCCCCCCCCCCCCCC(=O)OCC1OC(n2cnc3c(=S)nc(N)[nH]c32)C(OC(=O)CCCCCCCCCCCCCCC)C1OC(=O)CCCCCCCCCCCCCCC (stereo not drawn)
inactive: SR leukemia 11.4% | RPMI-8226 leukemia 30.1% | OVCAR-8 ovarian 55.8% | OVCAR-5 ovarian 52.1% | OVCAR-4 ovarian 78.3% | SK-OV-3 ovarian 20.8% | IGROV1 ovarian 77.1% | OVCAR-3 ovarian 50% | HS 578T breast 119% | NCI/ADR-RES ovarian 39.4% | T-47D breast 41.3% | BT-549 breast 53% | MDA-MB-435 melanoma 59.3% | SW-620 colon 78.6% | MCF7 breast 35% | HCT-116 colon 32.6% | HCC-2998 colon 53.6% | KM12 colon 71%

C(=N\Nc1ccccn1)/c1ccccn1
active: OVCAR-3 ovarian 7.56% | NCI/ADR-RES ovarian -9.79% | BT-549 breast -16.8% | HCT-116 colon 4.73%
inactive: SR leukemia 15.8% | RPMI-8226 leukemia 35.5% | OVCAR-8 ovarian 13.6% | OVCAR-5 ovarian 40.7% | OVCAR-4 ovarian 10.6% | SK-OV-3 ovarian 30.5% | IGROV1 ovarian 10.7% | HS 578T breast 62.8% | T-47D breast 22.8% | MDA-MB-435 melanoma 33.6% | SW-620 colon 37.4% | MCF7 breast 12.4% | HCC-2998 colon 19.2% | KM12 colon 29.6%

CCCCCCCCCCCCCCCC[N+]1(CC)CCCC1
inactive: NCI/ADR-RES ovarian 85.8% | T-47D breast 18.6%
active: SR leukemia -39.9% | RPMI-8226 leukemia -54.7% | OVCAR-8 ovarian -42.5% | OVCAR-5 ovarian 0.586% | OVCAR-4 ovarian -4.99% | SK-OV-3 ovarian -25.1% | IGROV1 ovarian -76% | OVCAR-3 ovarian -52.5% | HS 578T breast -8.22% | BT-549 breast -25.8% | MDA-MB-435 melanoma -60.6% | SW-620 colon -8.83% | MCF7 breast -18.2% | HCT-116 colon -46.4% | HCC-2998 colon -59.5% | KM12 colon -90.6%

COc1cc(/C=N\NC(=O)CN2CCN(c3cc4c(cc3F)c(=O)c(C(=O)N/N=C/c3ccc(O)c(OC)c3)cn4C3CC3)CC2)ccc1O
inactive: SR leukemia 33.9% | RPMI-8226 leukemia 31.2% | OVCAR-8 ovarian 61.7% | OVCAR-5 ovarian 98.2% | OVCAR-4 ovarian 47.8% | SK-OV-3 ovarian 106% | IGROV1 ovarian 63.7% | OVCAR-3 ovarian 14.4% | HS 578T breast 63.5% | NCI/ADR-RES ovarian 99.9% | BT-549 breast 56% | MDA-MB-435 melanoma 55% | SW-620 colon 57.2% | MCF7 breast 12.5% | HCT-116 colon 53.6% | KM12 colon 20.5%
active: T-47D breast -1.62% | HCC-2998 colon 7.72%

COc1ccc(C(=O)/C=C/c2c(Cl)c3c(c(OC)c2Cl)OCC(=O)N3)cc1
active: SR leukemia 3.68% | RPMI-8226 leukemia 3.79% | OVCAR-8 ovarian 6.16% | BT-549 breast -14.8% | MDA-MB-435 melanoma 7.18%
inactive: OVCAR-5 ovarian 76.8% | OVCAR-4 ovarian 47.2% | SK-OV-3 ovarian 77.9% | IGROV1 ovarian 63.1% | OVCAR-3 ovarian 10.9% | HS 578T breast 39.4% | NCI/ADR-RES ovarian 19.4% | T-47D breast 25.1% | SW-620 colon 17.7% | MCF7 breast 14.9% | HCT-116 colon 11.4% | HCC-2998 colon 41.8% | KM12 colon 15.9%

O=c1[nH]c(-c2ccccn2)nc2sc3c(c12)CCCCC3
inactive: SR leukemia 27.3% | RPMI-8226 leukemia 40.2% | OVCAR-8 ovarian 36.1% | OVCAR-5 ovarian 72.1% | OVCAR-4 ovarian 23.6% | SK-OV-3 ovarian 53% | IGROV1 ovarian 45.1% | OVCAR-3 ovarian 40.3% | HS 578T breast 81.7% | NCI/ADR-RES ovarian 15.1% | T-47D breast 33.8% | BT-549 breast 70.1% | MDA-MB-435 melanoma 55.7% | SW-620 colon 29.5% | MCF7 breast 32.9% | HCT-116 colon 24.7% | HCC-2998 colon 68.7% | KM12 colon 39.4%

COc1cc(C2CC(=O)Nc3c2c(C)nn3-c2nc3ccccc3[nH]2)cc(OC)c1OC (stereo not drawn)
inactive: SR leukemia 83.8% | RPMI-8226 leukemia 108% | OVCAR-8 ovarian 103% | OVCAR-5 ovarian 103% | OVCAR-4 ovarian 107% | SK-OV-3 ovarian 111% | IGROV1 ovarian 85.1% | OVCAR-3 ovarian 115% | HS 578T breast 94.5% | NCI/ADR-RES ovarian 98.7% | T-47D breast 103% | BT-549 breast 113% | MDA-MB-435 melanoma 103% | SW-620 colon 97.4% | MCF7 breast 88.1% | HCT-116 colon 107% | HCC-2998 colon 93.7% | KM12 colon 123%

COc1cc(-c2cc(-c3nc4ccc(Cl)cc4[nH]3)[nH]n2)cc(OC)c1OC
inactive: SR leukemia 41.9% | OVCAR-5 ovarian 97.3% | OVCAR-4 ovarian 32.2% | SK-OV-3 ovarian 61.7% | IGROV1 ovarian 44.3% | OVCAR-3 ovarian 57.8% | HS 578T breast 84.2% | NCI/ADR-RES ovarian 20% | BT-549 breast 22.4% | MDA-MB-435 melanoma 39.5% | SW-620 colon 78.7% | MCF7 breast 47% | HCT-116 colon 49.4% | HCC-2998 colon 89% | KM12 colon 47%
active: RPMI-8226 leukemia 9.58% | OVCAR-8 ovarian 3.73% | T-47D breast 0.183%

Cc1ccc2c(c1)C(=O)c1c-2c(OCCCN(C)C)nc2ccccc12
active: SR leukemia -27.5% | RPMI-8226 leukemia -16.3% | IGROV1 ovarian 3.1% | MDA-MB-435 melanoma -32.1% | SW-620 colon -57.3% | MCF7 breast -75.8% | HCC-2998 colon -15.2% | KM12 colon -46.4%
inactive: OVCAR-8 ovarian 17.2% | OVCAR-5 ovarian 51.6% | OVCAR-4 ovarian 27.3% | SK-OV-3 ovarian 60.3% | OVCAR-3 ovarian 55% | HS 578T breast 35.3% | NCI/ADR-RES ovarian 25.1% | T-47D breast 63.4% | BT-549 breast 71.5% | HCT-116 colon 21%

COc1ccc(/C=C2\N=C3Sc4cc(Cl)ccc4C(=O)N3C2=O)cc1
inactive: SR leukemia 88.4% | RPMI-8226 leukemia 101% | OVCAR-8 ovarian 94.6% | OVCAR-5 ovarian 98.1% | OVCAR-4 ovarian 103% | SK-OV-3 ovarian 98.1% | IGROV1 ovarian 107% | OVCAR-3 ovarian 104% | HS 578T breast 102% | NCI/ADR-RES ovarian 106% | T-47D breast 92% | BT-549 breast 114% | MDA-MB-435 melanoma 102% | SW-620 colon 97.1% | MCF7 breast 94.7% | HCT-116 colon 104% | HCC-2998 colon 118% | KM12 colon 104%

CN1CCN(Cc2ccc(NC(=O)c3cncc(C#Cc4c(N)ncc5ccc(C#N)cc45)c3)cc2C(F)(F)F)CC1
inactive: SK-OV-3 ovarian 127% | OVCAR-3 ovarian 90.9% | HS 578T breast 50.8% | T-47D breast 65% | BT-549 breast 92.3% | HCC-2998 colon 78.5%
active: SR leukemia -13% | RPMI-8226 leukemia -23% | OVCAR-8 ovarian -40% | OVCAR-5 ovarian -84.5% | OVCAR-4 ovarian -73.9% | IGROV1 ovarian -53.6% | NCI/ADR-RES ovarian -30.5% | MDA-MB-435 melanoma -93.8% | SW-620 colon -69.2% | MCF7 breast -69.7% | HCT-116 colon -22% | KM12 colon -41.8%

O=C1c2cc3c(cc2-c2c1c1cc(Cl)c(Cl)cc1c(=O)n2C[C@H](O)CO)OCO3
active: SR leukemia -23.2% | RPMI-8226 leukemia -8.53% | OVCAR-8 ovarian -20.2% | OVCAR-5 ovarian -23% | OVCAR-4 ovarian -51.8% | SK-OV-3 ovarian -54% | IGROV1 ovarian -2.45% | OVCAR-3 ovarian -54.2% | NCI/ADR-RES ovarian -29.4% | T-47D breast -20.2% | BT-549 breast -10.3% | MDA-MB-435 melanoma -24.8% | MCF7 breast -0.37% | HCT-116 colon -25.4% | HCC-2998 colon -5.57% | KM12 colon -21%
inactive: HS 578T breast 33% | SW-620 colon 12.7%

Cc1cc2cc3cc(C)c(N(C)C)cc3nc2cc1N(C)C
inactive: SR leukemia 25% | OVCAR-8 ovarian 22.5% | OVCAR-5 ovarian 53.9% | OVCAR-4 ovarian 32.4% | SK-OV-3 ovarian 17.7% | HS 578T breast 31.7% | NCI/ADR-RES ovarian 82.5% | MDA-MB-435 melanoma 29.1% | SW-620 colon 17.7% | MCF7 breast 13.5% | HCT-116 colon 13.7% | HCC-2998 colon 23.7%
active: RPMI-8226 leukemia -0.205% | IGROV1 ovarian -13.8% | OVCAR-3 ovarian -25.5% | T-47D breast 7.76% | BT-549 breast -11.6% | KM12 colon 3.92%

O=C([C@@H](COCc1ccccc1)N1C(=O)[C@@H](N2C(=O)OC[C@@H]2c2ccccc2)[C@H]1/C=C/c1ccccc1)N1CCC(CCN2CCCCC2)CC1
inactive: SR leukemia 30.9% | RPMI-8226 leukemia 65.2% | OVCAR-8 ovarian 98.6% | OVCAR-5 ovarian 102% | OVCAR-4 ovarian 86.8% | SK-OV-3 ovarian 86.6% | IGROV1 ovarian 84.1% | OVCAR-3 ovarian 91.5% | HS 578T breast 90.8% | NCI/ADR-RES ovarian 95.4% | T-47D breast 77.2% | BT-549 breast 90% | MDA-MB-435 melanoma 97.7% | SW-620 colon 98% | MCF7 breast 74.9% | HCT-116 colon 83.1% | HCC-2998 colon 84% | KM12 colon 97.1%

CCCCOc1ccc(NC(=O)n2nc(NC(C)=O)c3cc(NC(C)=O)ccc32)cc1
inactive: SR leukemia 88.4% | RPMI-8226 leukemia 76.9% | OVCAR-8 ovarian 92.5% | OVCAR-5 ovarian 114% | OVCAR-4 ovarian 106% | SK-OV-3 ovarian 117% | IGROV1 ovarian 95.3% | OVCAR-3 ovarian 98% | HS 578T breast 103% | NCI/ADR-RES ovarian 105% | T-47D breast 83.2% | BT-549 breast 81% | MDA-MB-435 melanoma 92.3% | SW-620 colon 121% | MCF7 breast 91.9% | HCT-116 colon 88.8% | HCC-2998 colon 101% | KM12 colon 111%

Cc1nc2sc(C(=O)Nc3cccc4c3OCCO4)c(N)c2cc1C(C)O (stereo not drawn)
active: SK-OV-3 ovarian -11.4% | OVCAR-3 ovarian 7.73% | T-47D breast -13.2% | MDA-MB-435 melanoma -39.2%
inactive: SR leukemia 26.4% | RPMI-8226 leukemia 26.5% | OVCAR-8 ovarian 49.5% | OVCAR-5 ovarian 73.7% | OVCAR-4 ovarian 69.4% | IGROV1 ovarian 49% | HS 578T breast 33.5% | NCI/ADR-RES ovarian 31% | BT-549 breast 56.1% | SW-620 colon 22.4% | MCF7 breast 11.2% | HCT-116 colon 31.3% | HCC-2998 colon 66.5% | KM12 colon 20.7%
